Measurements reported in PubChem BioAssay AID720711 (National Center for Advancing Translational Sciences (NCATS), 2013).
Hit rate of the full screen: of about 360,000 compounds, about 290 (0.081%) were called active. Calls come from the whole dose curve; as a rule, active = well fitted activation curve with a large enough effect; inconclusive = small, poorly fitted or top-dose-only effect; inactive = no such curve, though single readings can be large or run the other way. The list comes from a sample in which actives are over-represented; it also holds similar structures and randomly drawn compounds. Where a call stands in place of a potency, no number is given.

Target: Rap guanine nucleotide exchange factor 4 (Homo sapiens) (UniProt Q8WZA2)
Sequence (Q8WZA2 whole entry, looked up): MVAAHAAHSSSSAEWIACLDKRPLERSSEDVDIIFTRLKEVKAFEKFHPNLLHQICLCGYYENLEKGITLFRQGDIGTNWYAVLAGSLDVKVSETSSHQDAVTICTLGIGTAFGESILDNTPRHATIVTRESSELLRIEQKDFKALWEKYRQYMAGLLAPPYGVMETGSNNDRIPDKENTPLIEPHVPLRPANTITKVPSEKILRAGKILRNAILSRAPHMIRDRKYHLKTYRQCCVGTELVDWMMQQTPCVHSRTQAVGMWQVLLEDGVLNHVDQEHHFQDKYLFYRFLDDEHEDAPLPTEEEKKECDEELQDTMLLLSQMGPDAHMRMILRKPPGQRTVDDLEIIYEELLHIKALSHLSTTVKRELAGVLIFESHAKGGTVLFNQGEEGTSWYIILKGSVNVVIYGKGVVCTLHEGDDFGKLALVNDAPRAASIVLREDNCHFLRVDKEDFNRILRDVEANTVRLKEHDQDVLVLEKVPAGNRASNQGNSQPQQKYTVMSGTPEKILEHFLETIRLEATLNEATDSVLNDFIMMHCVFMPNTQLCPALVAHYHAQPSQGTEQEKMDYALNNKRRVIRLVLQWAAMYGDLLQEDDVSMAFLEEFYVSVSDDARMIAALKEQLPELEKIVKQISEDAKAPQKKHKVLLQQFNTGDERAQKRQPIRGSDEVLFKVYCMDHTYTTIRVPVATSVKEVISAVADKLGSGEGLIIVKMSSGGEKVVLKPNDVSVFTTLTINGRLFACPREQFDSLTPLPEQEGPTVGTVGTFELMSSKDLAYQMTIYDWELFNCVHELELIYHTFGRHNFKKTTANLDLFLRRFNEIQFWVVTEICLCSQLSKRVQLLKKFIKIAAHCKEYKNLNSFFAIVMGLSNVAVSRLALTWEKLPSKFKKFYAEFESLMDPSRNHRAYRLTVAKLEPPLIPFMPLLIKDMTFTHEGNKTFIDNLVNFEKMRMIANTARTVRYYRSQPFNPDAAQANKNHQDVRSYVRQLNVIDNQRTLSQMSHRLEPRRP
Assay: qHTS for Agonist of cAMP-regulated guanine nucleotide exchange factor 4 (EPAC2): primary screen; note: nearly all actives have a fitted effect of over 50% in size
Settings: biochemical qHTS; Potency: EPAC2 activation; series mostly up to 154 µM
Source text: In multi-cellular eukaryotic organisms, the effects of cAMP are transduced by two ubiquitously-expressed intracellular cAMP receptors, the classic protein kinase A/cAMP-dependent protein kinase (PKA/cAPK) and the more recently discovered exchange protein directly activated by cAMP/cAMP-regulated guanine nucleotide exchange factor (EPAC/cAMP-GEF). Both PKA and EPAC are ubiquitously expressed in all tissues, and an increase in intracellular cAMP levels will lead to the activation of both PKA and EPAC. Therefore, careful dissections of the individual role and relative contribution of EPAC and PKA within the overall cAMP signaling in various model systems are critical for further elucidating the mechanism of cAMP signaling. To date no EPAC-specific antagonists and agonist, as well as isoform-specific agonists have been reported, and developing EPAC-specific pharmacological probes to determine the physiological functions that EPAC play in the overall cAMP-mediated signaling remains a major challenge within the research field. Furthermore, identified regulators of EPAC may lead to new mechanism-based therapeutic strategies specifically targeting the EPAC / cAMP-signaling components as EPAC has been implicated to play important roles in major human pathological conditions such as diabetes, heart disease, and cancer.
This qHTS will be used to screen the Molecular Libraries Small Molecule Repository (MLSMR) as a concentration-titration series using the NCGC unique quantitative screening (qHTS) platform to find activators for EPAC2. In addition, this assay will also be used as a counterscreen for the EPAC1 qHTS. This fluorescent based assay is developed and validated for EPAC2 that measures exchange using EPAC effector Rap1 complex with BODIPY-GDP, a GDP analog with a tethered fluorophores. Activators are identified by monitoring the change in fluorescence signal as the exchanged free BODIPY-GDP has a reduced fluorescence compared to Rap1-bound BODIPY-GDP. […] in signal (activation) is the desired outcome for the EPAC2 agonist while no activity in this assay is desired for the EPAC1 agonist counterscreen.
[1] de Rooij, J., Zwartkruis, F. J., Verheijen, M. H., Cool, R. H., Nijman, S. M., Wittinghofer, A., and Bos, J.L. (1998) Nature 396, 474-477
[2] Kawasaki, H., Springett, G. M., Mochizuki, N., Toki, S., Nakaya, M., Matsuda, M., Housman, D. E., and Graybiel, A. M. (1998) Science 282, 2275-2279
NIH Chemical Genomics Center [NCGC]
NIH Molecular Libraries Probe Centers Network [MLPCN]
Assay Submitter (PI): Xiaodong Cheng, The University of Texas, Medical Branch
Briefly, three uL of reagents (100 nM EPAC2, 250 nM RAP1B-BODIPY-GDP, 50 uM GDP) were dispensed into a 1536-well Greiner black solid-bottom medium binding assay plate. Controls and test compounds (23 nL) were transferred to the plate via a Kalypsys pin tool equipped with a 1536-pin array. The plates were centrifuged at 1,000 rpm for 15 seconds followed by 5 minute incubation at room temperature. The assay plates were read at 5 minute intervals for 30 minutes in the ViewLux plate reader using 480nm excitation and 540nm emission filters. The results were normalized to the agonist positive control of 6.5 mM cAMP.
Potency is the fitted concentration of half-maximal effect.

Row | SMILES | Potency
1 | CC(=O)c1ccc(OC(NC(=O)Cc2ccccc2)C(Cl)(Cl)Cl)cc1 (stereo not given) | inactive
2 | COc1cccc(N2C(=O)NC(=O)/C(=C\c3cn(C)c4ccccc34)C2=O)c1 | 100 µM (active)
3 | CCc1nc2ccccc2c(=O)n1-c1cccc(OC)c1 | inactive
4 | CSC1=NP(=S)(SC)N(C)c2nc3n(c21)CCC3 (stereo not given) | inactive
5 | CC1C(=O)OC2CCN3CC=C(COC(=O)C(C)(O)C1(C)O)C23 (stereo not given) | inactive
